Source: PubChem BioAssay (several laboratories)
A selection: hits, their analogues and other compounds. The true share with any hit is near 3.2%.
TcdB inh: TcdB glycohydrolase inhibitors, primary screen, biochemical, single point, plate reader; TcdB glycohydrolase enzymatic assay; 0.24% of 350,000 active; inhibition, % at 9.99 µM; AID 652162, 2013
PrPC TRFRET: inhibitors of human cell surface prion protein PrPC, primary screen, cell-based, TR-FRET; TR-FRET read-out; inhibition, % at 13.8 µM; 0.43% of 370,000 active; AID 720596, 2013; in the data active means inhibition above about 24%; further: 0% = median of the test wells and 100% = reference compound wells
Y pestis TopoI: Yersinia pestis topoisomerase I inhibitors, primary screen, biochemical, cleavage product accumulation, plate reader, single point | AID 504884, 2011 | 0.064% of 360,000 active | activity, % at 10 µM | DNA topoisomerase I (Yersinia pestis CO92) | Y. pestis Topo-I cleavage product accumulation; in the data active means activity above about 50%, passing the limit was not always enough
GDH-TPI counter-1: GDH-TPI coupling enzyme inhibitors, primary screen, artefact control for M. tuberculosis FBA inhibitor project, biochemical, absorbance, full deck | GDH-TPI coupled enzyme counterscreen, NADH absorbance | 1.2% of 360,000 active | inhibition, % at 4.8 µM; in the data active means inhibition above about 30%;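 further: 0% = DMSO wells and 100% = wells lacking the enzyme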
FBA Mtb inh: Mtb FBA enzyme inhibitors, primary screen, biochemical, fluorescence, strain H37Rv; Fructose-bisphosphate aldolase (Mycobacterium tuberculosis (strain ATCC 25618 / H37Rv)), …; purified M. tuberculosis FBA, fluorescence read-out; inhibition, % at 1 µM; 2.3% of 360,000 active; AID 588726, 2011; in the data active means inhibition above about 27%;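 further: 0% = vehicle and 100% = reference inhibitor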
Mtb FBA inh conf: M. tuberculosis aldolase blockers, biochemical, fluorescence, strain H37Rv, confirmation. shares compounds with FBA Mtb inh. purified M. tuberculosis FBA, fluorescence read-out. inhibition, % at 1 µM. 78% of 5,600 active; in the data active means inhibition above about 27%;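 further: 0% = vehicle wells and 100% = reference inhibitor wells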
GDH-TPI counter-2: GDH-TPI coupling enzyme inhibitors, artefact control for M. tuberculosis FBA inhibitor project, biochemical, fluorescence, high throughput; shares compounds with FBA Mtb inh; GDH-TPI coupled enzyme counterscreen; inhibition, % at 1 µM; 81% of 5,600 active
GDH-TPI DR: GDH-TPI coupling enzyme inhibitors, dose response, artefact control for M. tuberculosis FBA inhibitor project, biochemical, fluorescence, IC50 | shares compounds with FBA Mtb inh | GDH-TPI coupled enzyme assay, artifact counterscreen | 79% of 170 active | IC50, µM; call rule not given here
The depositor's hits bear a star; . = not tested or not shown; + = active, no number. Unless noted, no stated cut-off is given here; in the data, active means inhibition above about 10%; inactive means the rest.

SMILES | TcdB inh | PrPC TRFRET | Y pestis TopoI | GDH-TPI counter-1 | FBA Mtb inh | Mtb FBA inh conf | GDH-TPI counter-2 | others
COc1ccc(-c2nnc(-c3cccs3)o2)cc1OC | . | -15 | 5 | 21 | 55* | 63* | 53*
NC(=O)COc1c(-c2ccc(Br)o2)oc2ccccc2c1=O | 1 | . | 8 | 35* | 105* | 154* | 113*
CC(=O)COc1ccc2c3c(c(=O)oc2c1)CCCC3 | . | 1 | 2 | 3 | 70* | 33* | 35*
Cc1ccc(/C=C\c2nccc3c2[nH]c2ccccc23)cc1 | 0 | -1 | -21 | 1 | 86* | 174* | 135*
C[C@H]1CCCCO[C@H](CN(C)C(=O)CCCN(C)C)[C@@H](C)CN([C@@H](C)CO)C(=O)c2cc(NC(=O)CCC(F)(F)F)ccc2O1 | 0 | . | . | . | . | . | .
COc1ccc(S(=O)(=O)N(C)C[C@H]2Oc3ncc(/C=C/c4ccccc4)cc3C(=O)N([C@H](C)CO)C[C@@H]2C)cc1 | 1 | . | . | . | . | . | .
COc1cc2[nH]c(C(=O)N3CCN(c4ccccc4F)CC3)cc2c(OC)c1OC | 1 | -4 | 33 | 11 | 44* | + | +
CCCNC(=O)N(C)C[C@@H]1Oc2ncc(-c3cccc(C#N)c3)cc2C(=O)N([C@H](C)CO)C[C@H]1C | -2 | . | . | . | . | . | .
CCNC(=O)C[C@H]1CC[C@H]2[C@@H](COc3ccc(NC(=O)Nc4ccccc4C)cc3C(=O)N2C)O1 | 0 | . | . | . | . | . | .
Cc1ccc(NC(=O)C(=O)NN)cc1 | 1 | 5 | 3 | 0 | 4 | . | .
COc1ccccc1/C=N/NC(=O)c1ccc2c(c1)OCO2 | 1 | 8 | 2 | 28 | -5 | . | .
COc1cc2c(cc1O)C[C@H]1NCCc3cc4c(c-2c31)OCO4 | -27 | -4 | -32 | 18 | 30* | 108* | 89*
O=C(c1ccc2c3c(cccc13)CC2)C1CCCN(C(=O)c2ccc[n+]([O-])c2)C1 (configuration not stated) | 0 | -8 | 10 | 16 | 29* | + | 165*
CN(C)/C=N/c1nc2nccc(-c3ccccc3)n2n1 | 0 | -6 | 3 | 11 | 52* | 132* | 106*
CN(C)CCCNC(=S)NCCNc1nc2cc3c(cc2cc1C#N)OCO3 | 1 | -20 | -2 | 7 | 70* | 65* | 47*
Cc1ccc(-c2ccc(SCC(=O)NCC3CCCO3)nn2)cc1 (configuration not stated) | 1 | -4 | -2 | 7 | 5 | . | .
CC(=O)c1cnc(Nc2ccccc2)s1 | . | -9 | 0 | 23 | -2 | . | .
C[C@H](CO)N1C[C@H](C)[C@H](CN(C)Cc2ccc3c(c2)OCO3)Oc2c(NC(=O)C3CC3)cccc2C1=O | 1 | . | . | . | . | . | .
C[C@@H]1CN([C@@H](C)CO)S(=O)(=O)c2ccc(C#CC3CC3)cc2O[C@@H]1CN(C)C(=O)c1ccccn1 | -1 | . | . | . | . | . | .
CCOC(=O)COc1nc2c(c(-c3ccco3)c1C#N)CCc1ccccc1-2 | 0 | -5 | 24 | 5 | 30* | 25 | 14*
O=C(c1cc(-c2cccs2)nc2ccccc12)N1CCN(CCO)CC1 | 0 | -8 | -5 | 8 | 99* | + | +
COc1ccc2c3c([nH]c2c1)[C@H](CO)N(C)CC31CN(S(=O)(=O)c2ccc(C)cc2)C1 | -1 | . | . | . | . | . | .
O=C(N[C@H]1CC[C@@H](CCn2cc(-c3ccccn3)nn2)O[C@@H]1CO)c1ccncc1 | -3 | . | . | . | . | . | .
CCC(=O)Nc1ccc2c(c1)C(=O)N(C)C[C@H](OC)[C@@H](C)CN(Cc1ccccc1C(=O)O)[C@H](C)CO2 | -6 | . | . | . | . | . | .
Nc1cc(OC(=O)c2ccco2)nn1S(=O)(=O)c1ccc(F)cc1 | . | 4 | -4 | -5 | 30* | + | 142*
SMILES | TcdB inh | PrPC TRFRET | Y pestis TopoI | GDH-TPI counter-1 | FBA Mtb inh | Mtb FBA inh conf | GDH-TPI counter-2 | others
CCCCNc1c(-c2ccc(-c3ccc(OC)cc3)c(OC)c2)nc2ccccn12 | 0 | 1 | 22 | 23 | 73* | 82* | 59*
COc1cc2oc(=O)ccc2cc1[C@H](O)[C@@H](O)C(C)(C)O | 1 | 5 | 5 | 26 | 49* | 47* | 32*
N#Cc1ccc(CCc2ccccc2)[nH]c1=O | 1 | 2 | 3 | 17 | 31* | 2 | 0
C[C@@H]1CCCCO[C@@H](CN(C)C(=O)Nc2ccccc2)[C@H](C)CN([C@@H](C)CO)C(=O)c2cc(NC(=O)NC3CCCCC3)ccc2O1 | 0 | . | . | . | . | . | .
CCC1Cc2c(nc(N)c3c(N)nc(N4CCCCC4)c(C#N)c23)O1 (configuration not stated) | 2 | 3 | -1 | 4 | 42* | 121* | 110*
CCOCCCNC(=S)NCCCNc1nc2ccc(C)cc2cc1C#N | 0 | -11 | . | . | . | . | .
CCCCc1cc(=O)oc2cc(C)cc(OCC(=O)Nc3cccnc3)c12 | 0 | 0 | 4 | 11 | 19 | . | .
O=C(N/N=C/c1cccnc1)c1ccc([N+](=O)[O-])cc1Cl | . | -24 | -4 | 9 | -2 | . | .
O=C(OCC(=O)N(CCc1ccccc1)Cc1ccccc1)c1ccccc1NCCO | 1 | 2 | 30 | -8 | 66* | 164* | 106*
C[C@H](CO)N1C[C@H](C)[C@H](CN(C)C(=O)C2CCCCC2)Oc2cc(C#CC(C)(C)O)ccc2S1(=O)=O | 0 | . | . | . | . | . | .
Nc1nc2ccccc2n1C(=O)c1ccccc1 | 3 | 8 | 0 | 6 | 1 | . | .
COc1c(Cl)cccc1-c1cn2ccccc2n1 | 1 | 2 | -8 | 7 | 68* | 6 | 4
O=C(COC(=O)c1cc(=O)[nH]c2ccccc12)c1ccccc1 | 1 | 0 | 6 | 1 | 6 | . | .
CCCCn1c(=O)c2ccccc2c2ccccc2c1=O | . | 3 | -10 | -1 | -1 | . | .
COc1ccc(C(=O)N/N=C/c2ccc(N(C)c3ccccc3)cc2)cc1 | 1 | 9 | 10 | 26 | 41* | 109* | 99*
Cc1noc(C)c1S(=O)(=O)Nc1ccc2c(c1)CC(=O)N([C@H](C)CO)C[C@H](C)[C@H](CN(C)Cc1ccc(C(=O)O)cc1)O2 | 1 | . | . | . | . | . | .
